Screening results (PubChem BioAssay)
KDM5B inh = Primary screen for KDM5B Histone Demethylases FDH-coupled qHTS; actives 2.6% (n = 220,000); Lysine-specific demethylase 5B (Homo sapiens), Q9UGL1; Potency, µM (titrated, usually from 57.7 µM), actives largely listed as inhibitors; KDM5B demethylase, FDH-coupled NADH fluorescence (FDH is formaldehyde dehydrogenase); AID 1347165, 2019; active = well fitted inhibition curve with a large enough effect; inconclusive = small, poorly fitted or top-dose-only effect; inactive = no such curve, though single readings can be large or run the other way; note: potency is the fitted concentration of half-maximal effect; 0% is about no effect; nearly all actives have a fitted effect of over 70% in size
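Measured: NADH fluorescence change, 30 min, RT. System: KDM5BΔAP 200 nM final, H3K4me3 peptide, α-KG, Fe(II), ascorbate, NAD⁺ plus FDH, pH 7.5 HEPES. Compounds: titrated, 10 min pre-incubation with enzyme.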
IP6K1 inhibitor = Primary qHTS assay for small molecule inhibitors of Inositol hexaphosphate kinase 1 (IP6K1). activity change, % (series mostly up to about 58 µM). actives 0.81% (n = 140,000). AID 1645851, 2021. IP6K1 kinase, ADP-Glo luminescence, 2 h; active compounds read low. Inositol hexakisphosphate kinase 1 (Homo sapiens), Q92551; in the data active = activity change below about -25%; note: % is set by controls: 0 for no effect and ±100 for the full control effect
Target sequence (Q92551 whole entry, looked up): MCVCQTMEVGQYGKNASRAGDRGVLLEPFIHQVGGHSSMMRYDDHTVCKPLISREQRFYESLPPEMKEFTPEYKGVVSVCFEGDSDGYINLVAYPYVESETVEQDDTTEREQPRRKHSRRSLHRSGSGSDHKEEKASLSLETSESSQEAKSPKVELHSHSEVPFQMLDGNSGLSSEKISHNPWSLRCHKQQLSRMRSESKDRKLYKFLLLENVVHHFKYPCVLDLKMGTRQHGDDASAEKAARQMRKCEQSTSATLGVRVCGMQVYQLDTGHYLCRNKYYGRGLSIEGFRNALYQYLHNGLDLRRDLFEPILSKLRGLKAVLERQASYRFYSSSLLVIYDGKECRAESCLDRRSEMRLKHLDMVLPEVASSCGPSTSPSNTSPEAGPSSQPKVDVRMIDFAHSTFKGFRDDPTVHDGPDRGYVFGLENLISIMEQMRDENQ
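ADP-Glo luminescence measures ADP made by human IP6K1 during a 2 h RT reaction with ATP/IP6 (mix at 1.3 mM/130 uM); top library doses 57.5 and 19.1 uM final.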
An asterisk follows results filed as active; i = inactive; ? = inconclusive; nt = not tested or not shown. A selection: hits, their analogues and other compounds. The true share with any hit is near 2.8%.

SMILES	KDM5B inh	IP6K1 inhibitor
CN(C)Cc1cc(C[C@@H]2C[C@H](NC(=O)CC(C)(C)C)C2(C)C)no1	i	-14.7
CCCc1noc(-c2ccn3c(CNC(=O)c4cc5ccccc5[nH]4)nnc3c2)n1	i	8.3
O=C(Cn1cc(SCc2ccc(Cl)cc2)c2ccccc21)N1CCCC1	?	3.9
CCNC(=O)CN1CCN(C(C(=O)O)c2c[nH]c3cc(OCc4ccccc4)ccc23)CC1 (stereo not drawn)	i	nt
O=S(=O)(NC1=NCN(Cc2ccco2)CN1)c1ccccc1	i	nt
Cc1ccc2c(C(=O)N3CCCCCC3)cc(NC(=O)C3CC3)cc2n1	28.2µM*	-2.0
N#Cc1cccc(NC(=O)c2cc3c(s2)CCCC3)c1	i	nt
CC(C)NC[C@H]1COCc2nc3ccccc3n21	i	-1.1
NC(=O)c1noc2c1CN(c1cc(-c3ccccc3)nc3ccnn13)CC2	25.1µM*	38.0
COc1ccccc1-c1nc2nccc(-c3cc4ccccc4o3)n2n1	25.1µM*	6.6
O=C(N[C@H]1CCN2C(=O)c3cc(-c4ccc(Cl)cc4)ccc3NC(=O)[C@H]12)c1cccs1	31.6µM*	-0.5
COc1cc2c(cc1OC)CN(C(=O)CCCN(C)S(=O)(=O)c1ccc(F)cc1)CC2	i	nt
Cn1cc2c3c(cccc31)CN(C(=O)c1ccccc1Cl)CC2	i	-5.1
Cc1ccccc1C(=O)N1C(C(=O)NCc2ccco2)COC12CCN(C(=O)c1ccco1)CC2 (stereo not drawn)	i	-8.5
COCCn1c(SCC(=O)O)nc2c1c(=O)[nH]c(=O)n2C	i	nt
Cc1ccc(-c2noc(-c3nc(-c4cccnc4)no3)n2)cc1	i	13.9
O=C(Nc1ccc(Cl)cc1)c1nc2ccccc2nc1N1CCCC1	i	nt
O=C(CSc1nc2c(c(=O)n1-c1ccc(F)cc1)SCC2)N1CCCCC1	i	nt
COc1ccccc1-c1ccnc(N[C@H]2CO[C@H]3[C@@H]2OC[C@@H]3NC(=O)N2CCOCC2)n1	25.1µM*	-2.6
Cn1cc(-c2cnc3[nH]cc(CC(=O)N4CCCC4)c3c2)cn1	i	-16.5
CN(Cc1cccc(F)c1)C(=O)CCCc1c[nH]c2ccccc12	i	nt
O=C(NCc1nnc2c(-c3nc(C4CC4)no3)cccn12)c1ccc(F)c(F)c1	?	6.6
O=C(CCNc1c(-c2ccccc2)nc2cnccn12)NC1CCCC1	28.2µM*	12.0
COc1ccc(-c2nc(C)nc3c2CCN(CCC(C)C)CC3)cc1	?	1.3
CCc1cc(=O)n(CC(=O)Nc2cc(OC)ccc2OC)c(-c2cccc(F)c2)n1	i	-8.2
SMILES	KDM5B inh	IP6K1 inhibitor
Cc1ccc(NC(=O)Cn2c(=O)n(CCCCCC(=O)NCc3ccc(F)cc3)c(=O)c3sccc32)cc1C	i	14.1
COC[C@@H]1CN(c2ncccn2)C[C@H]1C(=O)NCc1ccccn1	14.1µM*	7.0
COc1cccc2c1cc1c(=O)n(CC(=O)NC3CC3)nc(C)n12	?	-17.4
CN1CCN(c2cc(=O)c3ccnc(-c4ccc([S+](C)(=O)[O-])cc4)c3o2)CC1	31.6µM*	-8.9
CCCCOc1ccc(-c2nc(C3CC(=O)N(c4ccc(F)cc4)C3)no2)cc1 (stereo not drawn)	31.6µM*	-8.0
CC1(COc2cccnc2)COc2ccc(C(=O)NCc3cccs3)cc2N1 (stereo not drawn)	35.5µM*	0.9
N#Cc1ccc(OC(=O)Cc2ccc(F)cc2)cc1	i	nt
Fc1ccc2nc(CO[C@H]3CN(Cc4ccccn4)C[C@H]3F)[nH]c2c1	i	2.2
CNC(=O)c1cc(-c2ccccc2)cc2c1OCCN2Cc1cccnc1	31.6µM*	-16.3
COc1cc2c(cc1OC)C(C[C@H]1CN(S(=O)(=O)c3cccc(C#N)c3)CC[C@H]1CC(=O)O)=NCC2	i	3.7
COc1ccc(CCc2nc3nccc(-c4ccco4)n3n2)cc1	?	6.8
O=C(c1ccc(-c2ccco2)cc1)N1CCOc2ccc(CN3CCN(c4ccccn4)CC3)cc2C1	28.2µM*	13.6
COc1ccc(NC(=O)Cn2c(=O)n(-c3ccc(C)c(C)c3)c(=O)c3c4c(sc32)CCCCC4)cc1Cl	i	-33.1*
O=C(Nc1ccc(F)c(F)c1)N1CCc2c(c3ccccc3n2CC2CC2)C1	22.4µM*	-6.9
O=[S+]1([O-])NC2(CCN(CC3CCCCC3)CC2)COc2ccccc21	70.8µM*	-6.2
COc1ccc(-c2noc([C@@H]3CCCN3C(=O)Cc3ccccc3C)n2)cc1OC	28.2µM*	3.6
CNC(=O)C1CCN(CC(=O)N(C)CC(=O)Nc2ccc(Cl)c(C(F)(F)F)c2)CC1	i	nt
COCCCNC(=O)Cc1csc2nc(C)c(-c3cc(C)n(-c4ccccc4F)n3)c(=O)n12	28.2µM*	6.4
c1ccc(Nc2cc3c(cn2)CN(Cc2ccc4[nH]ccc4c2)CCN3)cc1	?	-22.3
COc1ccc(F)cc1-c1cccc(C(=O)O)c1	i	6.4
CCC(CC)C(=O)Oc1ccc2c(=O)c(Oc3cccc(C)c3)coc2c1	i	nt
COc1ccc(CNS(=O)(=O)c2cc3c(cc2C)n(C)c(=O)c(=O)n3C)cc1	i	-10.8
COc1ccc(F)cc1-c1ccc(C(=O)O)cc1	100µM*	-10.5
COc1ccc(-n2cnc3cc(C(=O)NC4CCCCCC4)ccc32)cc1	i	2.3
Cc1ccccc1NC(=O)CC1C(=O)Nc2nc(-c3ccccc3)nn21 (stereo not drawn)	i	nt
SMILES	KDM5B inh	IP6K1 inhibitor
c1ccc(CCc2noc(-c3ccc(N4CCCOCC4)nc3)n2)cc1	?	0.4
Cc1ccc(C(=O)N2CCC3(CC2)N=C(c2ccc(Cl)cc2)NO3)cc1	?	-3.4
COc1cccc(NC(=O)c2ccnc(-c3nnc4ccc(Nc5ccccc5)nn34)c2)c1	i	-15.1
CC(=O)c1cccc(NC(=O)C2=CC(c3ccco3)=NS(=O)(=O)N2C)c1	i	-11.6
O=C(Nc1cccc2ccccc12)O[C@@H]1CO[C@H]2[C@@H]1OC[C@@H]2NS(=O)(=O)c1ccc2ccccc2c1	?	3.8
Cc1ccc2c(C(=O)N3CCCCCC3)cc(NC(=O)C3CCC3)cc2n1	31.6µM*	3.8
CN1[C@@H](CCC(=O)N2CCN(c3ccccn3)CC2)CNC(=O)[C@@H]2[C@H]1CCN2Cc1cccs1	28.2µM*	10.7
CC1=C[C@@H](CN2CCN(c3ccccn3)CC2)[C@H](C(C)C)C[C@H]1Cc1nnc(-c2ccccc2)o1	28.2µM*	7.2
O=C(NCc1ccccc1Cl)c1cc2n(n1)CC(c1ccc(Cl)cc1)OC2 (stereo not drawn)	i	26.1
O=C(CCC[C@H]1NC[C@@H]2CC1CN(Cc1ccccc1)C2)N1CCCCC1	i	3.7
COc1ccccc1-c1nc2nccc(-c3ccco3)n2n1	?	-9.2
O=C1Nc2ccc(-c3cccs3)cc2C(=O)N2CC[C@H](NS(=O)(=O)c3ccc(Cl)cc3)C[C@@H]12	31.6µM*	-4.7
Cc1ccc2c(n1)sc1c(=O)n(-c3cccc(C(=O)OCC(C)C)c3)nnc12	i	nt
COc1ccc(S(=O)(=O)N2CCc3nc4cc[nH]n4c(=O)c3C2)cc1Cl	25.1µM*	4.8
COc1ccc(NC(=O)c2c(C)oc3ccc(O)c(CN4CCCCCC4)c23)cc1Cl	i	24.1
CC(=O)Nc1cccc(NC(=O)c2ccc3c(c2)NC(=O)CS3)c1	i	nt
CSc1nc2c(c(=O)n(C)c(=O)n2C)n1Cc1ccccc1F	i	nt
Cc1cc(CNC(=O)c2ccncc2)c2[nH]c(-c3ccccc3)c(C)c2c1	i	-18.4
